Source: PubChem BioAssay (National Center for Advancing Translational Sciences (NCATS))
NPC1 promoter act – qHTS Assay for NPC1 Promoter Activators; Huh7 NPC1 promoter luciferase reporter, 24 h; AID 485313, 2010; Potency, µM (titrated, usually from 9.22 µM), without a hit: at the highest dose activation, usual class: activators; 320,000 compounds, 2.4% hits; also: % of control where 0% means no effect; nearly all actives have a fitted effect of over 60% in size
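Stably transfected Huh7 (NPC1 promoter→luciferase), 1500 cells/well in Opti-MEM + 10% FBS, 2 h settle, then compound 24 h at 37 °C. Luminescence after 10 min with Amplite reagent.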
SMN2 splice enh – qHTS Assay for Enhancers of SMN2 Splice Variant Expression; HEK293 SMN2-luciferase splicing reporter, luminescence, 30-36 h; Potency, µM (highest dose often 46.1 µM), without a hit: top-dose activity change, positive = activation, usual class: activators; 210,000 compounds, 2.8% hits; AID 1458, 2008; also: % of control where 0% means no effect; nearly all actives have a fitted effect of over 55% in size
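HEK293 cells carry an SMN2 […]–luciferase reporter in which exon 7 inclusion puts luciferase in frame. Cells were plated 10-12 h before compound addition, then incubated 30-36 h at 37C. ONE-Glo luminescence was read; sodium butyrate at 4.5 mM final served as control.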
FLuc counter – qHTS profiling assay for firefly luciferase inhibitor/activator using purifed enzyme and Km concentrations of substrates (counterscreen for miR-21 project); Luciferin 4-monooxygenase (Photinus pyralis), P08659; purified FLuc, Km substrates, luminescence inhibition; Potency, µM (titrated, usually from 57.5 µM), for the others: at the top dose activity change, negative = inhibition, usual class: inhibitors; 360,000 compounds, 6.9% hits; AID 588342, 2011;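 also: plate controls were vehicle for no effect and reference inhibitor for full effect; nearly all actives have a fitted effect of over 55% in size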
Target sequence (P08659 whole entry, looked up): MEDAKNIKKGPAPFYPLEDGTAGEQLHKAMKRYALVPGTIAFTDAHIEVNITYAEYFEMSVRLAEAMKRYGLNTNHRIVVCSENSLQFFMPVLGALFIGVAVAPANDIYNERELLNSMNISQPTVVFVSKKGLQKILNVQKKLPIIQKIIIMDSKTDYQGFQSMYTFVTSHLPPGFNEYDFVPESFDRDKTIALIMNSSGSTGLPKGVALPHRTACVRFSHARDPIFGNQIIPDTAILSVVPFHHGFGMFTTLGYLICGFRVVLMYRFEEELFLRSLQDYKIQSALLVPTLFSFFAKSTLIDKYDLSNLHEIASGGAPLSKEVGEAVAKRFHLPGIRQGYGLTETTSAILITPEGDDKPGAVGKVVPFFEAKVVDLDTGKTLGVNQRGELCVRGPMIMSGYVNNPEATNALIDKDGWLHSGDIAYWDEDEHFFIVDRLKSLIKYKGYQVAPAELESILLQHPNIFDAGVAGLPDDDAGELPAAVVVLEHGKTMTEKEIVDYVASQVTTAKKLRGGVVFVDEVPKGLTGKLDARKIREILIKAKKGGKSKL
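Biochemical qHTS of compounds, final roughly 60 µM downward over six points, against 10 nM purified firefly luciferase using Km concentrations of substrates (10 uM D-luciferin, 10 uM ATP) in Tris acetate pH 7.5 buffer; luminescence output.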
Rab9 promoter act – qHTS Assay for Rab9 Promoter Activators | Huh7 Rab9 promoter-luciferase reporter, luminescence, 24 h | Potency, µM (highest dose often 9.22 µM), for inactives: top-dose activation, negative = inhibition, hits mostly activators | 320,000 compounds, 2.8% hits | AID 485297, 2010; also: % of control where 0% means no effect; nearly all actives have a fitted effect of over 60% in size
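Quantitative HTS format; Huh7 Rab9-luciferase reporter cells (1500/well) receive compound 2 h post-plating, incubate 24 h at 37 °C, then get luciferase reagent for 10 min before luminescence reading.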
ELG1 genotox – qHTS screen for small molecules that induce genotoxicity in human embryonic kidney (HEK293T) cells expressing luciferase-tagged ELG1; HEK293T ELG1-luciferase reporter, luminescence, 16 h; Potency, µM (highest dose often 46 µM), for inactives: at the top dose activity change, positive = activation, hits mostly activators; 330,000 compounds, 1.3% hits; AID 504466, 2011; also: % of control where 0% means no effect; nearly all actives have a fitted effect of over 60% in size
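HEK293T cells expressing luciferase-tagged ELG1 were treated with compound or DMSO for 16 hr at 37°C. Luciferase activity was then read after 30 min with ONE-Glo at room temperature; rising signal flags genetic stress.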
Active calls of the source: *; ? = inconclusive; . = no result given; [ ] = remark or other dose. An excerpt weighted towards active compounds, which were near 7.5% of everything screened. Calls follow the shape of the dose curve; as a rule, active = well fitted curve in the direction sought with a large enough effect; inconclusive = small, poorly fitted or top-dose-only effect, or another doubt; inactive = no such curve, though single readings can be large; an effect the other way counts as inactive or inconclusive. Potency is read from the fitted curve at half-maximal effect.

SMILES	NPC1 promoter act	SMN2 splice enh	FLuc counter	Rab9 promoter act	ELG1 genotox
COC(=O)c1cc(-c2ccc(C)cc2)n[nH]1	16%	.	24µM*	?	?
CC(=O)n1c(COS(C)(=O)=O)nc2ccccc21	.	-12%[9.22 µM]	.	.	.
COc1cc(C(=O)N/N=C/c2sc(=O)n(-c3ccccc3)c2Cl)cc(OC)c1OC	-4%	-4%	6µM*	-8%	7%
CCOC(=O)c1noc2ncn(CC(=O)Nc3ccc(C)c(F)c3)c(=O)c12	.	.	11%	.	.
O=c1c(Cl)c(NCCCO)cnn1-c1nc2ccccc2[nH]1	?	?	12µM*	?	16µM*
COC(=O)c1ccc(C(=O)OC)c(NC(=O)c2c(-c3ccccc3)noc2C)c1	.	-2%	-6%	.	.
Cc1cc(C(=O)NCc2cccs2)c(C)o1	-1%	15%	2%	-6%	1%
O=C(Nc1ccc2c(c1)OCO2)c1cccc(F)c1	.	?	12µM*	.	.
c1ccc(OCCOc2ncnc3sccc23)cc1	26%	?	?	2.8µM*	16µM*
COc1cc(CNCc2ccncc2)cc(OC)c1OC	0%	.	-9%	-8%	0%
COc1ccc(C(=O)NC(=S)N2CCOCC2)cc1[N+](=O)[O-]	3%	.	-3%	-6%	5%
COCCCN=Cc1c(-c2ccccc2)[nH]n(-c2nc3ccccc3s2)c1=O	-6%	.	15µM*	1%	1%
Cn1c(SCC(=O)N2CCCc3ccccc32)ncc(C(=O)Nc2ccc(Cl)cc2)c1=O	.	.	-20%	.	.
CCOc1ccc(CCNC(=O)Cn2nc(C)n3cccc3c2=O)cc1OCC	1%	.	0%	1%	4%
Cc1c(C(=O)N2CCCCC2)oc2ccc(Br)cc12	?	.	21µM*	?	?
O=C1Nc2ccccc2N(O)N1c1cc(-c2ccccc2Cl)no1	?	3%	6µM*	18%	-1%
Cc1ccc(NC(=O)Nc2nnc(SCC(=O)N3CCC(C)CC3)s2)cc1	.	.	19µM*	.	.
Cc1ccc(CNC(=O)[C@H](C)NC(=O)C2CCN(C(=O)[C@@H]3CCCN3C(=O)OC(C)(C)C)CC2)cc1	-5%	.	0%	6%	0%
CC(C)c1ccc(C2N=C(N)Nc3nc4ccccc4n32)cc1 (configuration not stated)	.	?	1%	.	.
COc1cc(OC)cc(C(=O)Nc2cccc(-c3cn4cccnc4n3)c2)c1	.	.	-17%	.	.
COc1cccc2sc3ccc(C#CC4(O)CCCCC4)cc3c(=O)c12	1.6µM*	.	2.1µM*	2.8µM*	?
Cc1cc(/C=N\NC(=O)COc2cccc3cccnc23)c(C)n1-c1ccccc1	-1%	.	1.3µM*	-6%	1%
Cc1cc(C)c(C#N)c(SCc2nnc(-c3ccccc3)o2)n1	-2%	-39%[1.84 µM]	3µM*	-5%	?
Cc1c(C(=O)NCCSCc2c(Cl)cccc2Cl)cccc1[N+](=O)[O-]	-3%	-24%	-1%	-1%	-1%
O=C(CSc1nnc(COc2ccc(Br)cc2)o1)NC1CCCCC1	2%	.	-3%	-6%	1%
SMILES	NPC1 promoter act	SMN2 splice enh	FLuc counter	Rab9 promoter act	ELG1 genotox
O=C(O[C@@H]1Cc2c(O)cc(O)cc2OC1c1ccc(O)c(O)c1)c1cc(O)c(O)c(O)c1 (some centres not stated)	.	3%	.	.	.
O=C(NCCc1ccc(F)cc1)c1ccc2c(=O)n3c(nc2c1)CCC3	29%	.	?	3.5µM*	15%
CCOc1ccc(-c2cc(CCCC(=O)NCCc3cc(OC)c(OC)c(OC)c3)no2)cc1	.	-17%	13µM*	.	.
O=C(CSc1nnc(NC(=O)c2ccco2)s1)Nc1cccc(F)c1	?	.	6.7µM*	?	?
COc1ccc2c(c1OC)C(=O)N1N=C(c3ccc(Br)cc3)CC21 (configuration not stated)	3%	-30%	24µM*	7%	0%
CCOc1ccc(C2C=C(c3ccccc3)Nc3nnnn32)cc1 (configuration not stated)	2.8µM*	14%	0%	1.6µM*	?
Cc1ccn2cc(-c3cccc(NC(=O)c4ccccc4)c3)nc2c1	3%	?	4.3µM*	22%	1%
COc1ccc(O)c(-c2cc(-c3ccccc3Cl)[nH]n2)c1	24%	.	11µM*	24%	?
O=C(COC(=O)c1cc([N+](=O)[O-])ccc1NCCO)c1ccccc1	1%	2%	-7%	-1%	3%
S=C(NC1CCCCC1)N1CCc2[nH]c3ccccc3c2C1	-4%	.	24µM*	-10%	10%
Cc1ccc(NC(=O)C2CCCN(S(=O)(=O)c3ccc4c(c3)CCCC(=O)N4)C2)cc1N(C)C (configuration not stated)	.	.	4%	.	.
Oc1ccccc1C1CC(c2cccs2)=NC(c2cccc(Br)c2)N1 (configuration not stated)	10%	8%	?	-2%	15%
C=CCn1c(C)c(C(C)=O)c(N2CCN(C(c3ccccc3)c3ccccc3)CC2)nc1=S	-18%	-49%	-9%	-2%	-14%
Cc1c(CC(=O)NC(C)C)c(=O)oc2cc3c(cc12)CCC(C)(C)O3	?	.	?	3.2µM*	14%
CC1CCc2c(sc3ncn(CC(=O)N=Nc4c(O)[nH]c5ccccc45)c(=O)c23)C1 (configuration not stated)	-3%	.	0%	-6%	-2%
Cc1ccc(NC(=O)Nc2ccc3c(c2)N(C)C(=O)CS3)nc1	0%	?	-3%	4%	9%
Cc1ccc(CO/N=C/C2=C(Cl)c3ccccc3CC2)cc1	.	-9%	-19%	.	.
Cc1cc(=O)oc2cc(NC(=O)c3c(Cl)cnn3C)ccc12	30%	.	-6%	23%	?
O=C(Nc1nc2ccc(F)cc2s1)C1CCN(S(=O)(=O)c2cc([N+](=O)[O-])ccc2Cl)CC1	-21%	-2%[1.84 µM]	11µM*	-19%	-13%
Cc1nc2nc(-c3ccccc3)cn2nc1C	.	8.9µM*	2.4µM*	.	.
Oc1ccc(N2Cc3ccccc3C2)cc1	-1%	.	-6%	10%[1.84 µM]	3%
CC(=O)N(c1ccc(C)cc1)S(=O)(=O)c1ccc(Cl)cc1	-6%	-5%	0%	-7%	-2%
CCc1ccc(/C=C2/Sc3ccccc3N(CC(=O)NCCCN3CCOCC3)C2=O)cc1	-1%	.	19µM*	-2%	7%
CC(=O)Oc1ccc(C(=O)Nc2ccc(C3(C#N)CCCC3)cc2)cc1	1.3µM*	.	?	2µM*	5%
CC(NC(=O)c1cc(COc2c(F)cccc2F)on1)c1cnn(-c2ccccc2)c1 (configuration not stated)	23%	.	17µM*	?	18%
